# Screening results from PubChem BioAssay.
# hcDAF12 agonist = H. contortus DAF-12 nuclear receptor activators, primary screen, cell-based, luminescence, HEK293, lit1-tk-luc reporter; HEK293 hcDAF-12 lit1-tk-luc reporter; 0% DMSO, 100% Δ7-dafachronic acid; activation, % at 6.8 µM; 370,000 compounds, 1.4% hits; AID 652067, 2013;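 active means activation above the mean of all tested compounds plus 3 SD, cut at about 5.5% in these data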
# DAX1 inh-1 = DAX1 (NR0B1) inhibitors on StAR promoter, primary screen, cell-based, luminescence, SF-1 (NR5A1), full-length DAX-1; 370,000 compounds, 1.1% hits; inhibition, % at 6.8 µM; HEK293T StAR-luciferase reporter, SF-1/DAX-1 repression relief;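 active means inhibition above the mean over all tested compounds plus 3 SD, cut at about 3.6% in these data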;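 further: higher inhibition means more luminescence from relief of DAX-1 repression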
# hgDAF12 agonist = H. glycines DAF-12 receptor agonists, primary screen, cell-based, luminescence, HEK293, GAL4 fusion, UAS-luciferase. Nuclear hormone receptor DAF-12 (Heterodera glycines), GAL4 fusion. HEK293 GAL4-hgDAF12 UAS-luciferase reporter, agonist luminescence; normalized to butyrate control. AID 687014, 2013. 370,000 compounds, 1.8% hits. activation, % at 6.8 µM;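 active means activation above a cutoff set at the mean of all screened compounds plus 3 SD, cut at about 10% in these data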
# DAX1 inh-2 = DAX1 (NR0B1) inhibitors, primary screen, cell-based, HEK293, Gal4-DAX1, luciferase luminescence; HEK293 Gal4-DAX1 luciferase reporter; Nuclear receptor subfamily 0 group B member 1 (Homo sapiens), P51843; inhibition, % at 6.75 µM; 340,000 compounds, 0.99% hits; AID 504766, 2011;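 active means inhibition above the mean over all tested compounds plus 3 SD, cut at about 4.2% in these data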;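 further: inhibition shows as a rise in luminescence from relieved DAX1 repression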
# ssDAF-12 act = S. stercoralis DAF-12 nuclear receptor activators, primary screen, cell-based, luminescence, HEK293, GRIP1 co-expression, lit1-tk-luc. Nuclear hormone receptor DAF-12 (Strongyloides stercoralis). HEK293 ssDAF-12/GRIP1 lit1-tk-luc reporter; % of 3 µM dafachronic acid response. activation, % at 6.8 µM. 370,000 compounds, 1% hits;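 active means activation above the mean over all tested compounds plus 3 SD, cut at about 0.9% in these data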
# LXRb hcDAF ctr = LXR agonists, Gal4 luciferase reporter, confirmation, counter-screen for hcDAF-12 agonist project, cell-based, luminescence, HEK293, H. contortus campaign; shares compounds with hcDAF12 agonist; HEK293 Gal4-LXR tk-luc reporter, 24 h; normalized: DMSO 0%, positive control 100%; activation, % at 6.8 µM; 3,400 tested, under 10 active;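 active means mean percent activation of the reporter above a cutoff set as the average over tested compounds plus their standard deviation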
# Target sequence (P55055 whole entry, looked up, the tested form may be a part): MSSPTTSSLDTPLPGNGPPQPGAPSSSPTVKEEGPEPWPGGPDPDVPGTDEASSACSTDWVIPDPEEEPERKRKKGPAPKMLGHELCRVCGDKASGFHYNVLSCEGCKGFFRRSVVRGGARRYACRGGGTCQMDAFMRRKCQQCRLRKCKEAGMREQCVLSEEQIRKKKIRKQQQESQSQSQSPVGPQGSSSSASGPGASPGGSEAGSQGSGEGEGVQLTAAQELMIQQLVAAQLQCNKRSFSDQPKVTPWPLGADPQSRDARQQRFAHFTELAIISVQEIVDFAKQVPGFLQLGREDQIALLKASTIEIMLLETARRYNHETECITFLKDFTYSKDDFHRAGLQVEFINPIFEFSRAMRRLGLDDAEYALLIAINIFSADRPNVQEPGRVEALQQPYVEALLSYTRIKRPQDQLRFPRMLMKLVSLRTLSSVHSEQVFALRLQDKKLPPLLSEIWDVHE
# hcDAF12 ag = H. contortus DAF-12 receptor agonists, confirmation, cell-based, luminescence, HEK293, lit1-tk-luc, triplicate; HEK293 hcDAF-12 lit1-tk-luc reporter; % of Δ7-dafachronic acid response; activation, % at 6.8 µM; shares compounds with hcDAF12 agonist; 3,400 compounds, 61% hits; AID 743032, 2013;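 active means mean activation across triplicate tests above the threshold derived from the earlier primary screen, cut at about 5.5% in these data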
# hgDAF12 conf = H. glycines DAF-12 receptor agonists, confirmation, cell-based, luminescence, HEK293, GAL4-LBD fusion. shares compounds with hgDAF12 agonist. HEK293 GAL4-hgDAF12 luciferase reporter, agonist mode; percent of butyrate response. activation, % at 6.8 µM. 3,300 compounds, 80% hits;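 active means mean activation over triplicate wells above the hit cutoff derived from the earlier primary screen, cut at about 11% in these data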
# LXRb DAF12 ctr = LXR agonists, Gal4 luciferase reporter, confirmation, counter-screen for hgDAF-12 agonist project, cell-based, luminescence, HEK293, H. glycines campaign. 3,300 tested, under 10 active. shares compounds with hgDAF12 agonist. 24 h. AID 743051, 2013. activation, % at 6.8 µM;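 active means mean activation of the triplicate above a set limit carried over from the primary screen, none filed active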
# A number is an active result; 0 = inactive; - = not tested or not shown. Sampled rows, rich in hits. Any-hit rate of the full collection: about 4.1%.
SMILES,hcDAF12 agonist,DAX1 inh-1,hgDAF12 agonist,DAX1 inh-2,ssDAF-12 act,LXRb hcDAF ctr,hcDAF12 ag,hgDAF12 conf,LXRb DAF12 ctr
Cc1ccc(-c2nc3cc(N)ccc3o2)cc1Br,6.7,0,14.9,0,0,0,8.0,18.7,0
CC(C)(C)c1cc[n+](/C(C(=S)Nc2ccccc2F)=C(/[O-])c2ccc3c(c2)OCCO3)cc1,6.8,0,14,0,0,0,7.3,0,0
CC(C)Cc1cc(C(=O)Nc2cccc(O)c2)no1,8.4,0,18,0,0,0,6.5,19,0
O=C(c1cc2ccccc2oc1=O)N(Cc1ccccc1)C1CCS(=O)(=O)C1 (stereo not given),0,0,0,0,0,-,-,-,-
CCCOc1nccc2c1n(C)c(=O)n2C,0,0,0,-,0,-,-,-,-
Cn1c(=O)cc(OCCCC(=O)NCc2ccco2)c2ccccc21,0,0,0,0,0,-,-,-,-
Cc1cc(C)n(-c2ccc(C(=O)Nc3nc4ccccc4s3)cc2)n1,0,0,0,0,0,-,-,-,-
O=C(Nc1ccc(Cl)cc1)C1=Cc2ccccc2OC1,9.6,0,18,0,1.3,0,8.0,22,0
COc1ccc(CCNC(=O)c2ccc(N(C)S(=O)(=O)c3ccc(C)cc3)cc2)cc1,0,0,0,0,0,-,-,-,-
Cc1cc2nc(-c3ccc(SCC(=O)Nc4ccc5c(c4)OCCO5)nc3)[nH]c2cc1C,7.3,0,15,0,0,0,0,15,0
Cc1ccc(C(=O)Nc2ccc3ccccc3n2)cc1,8.2,0,15,0,2.7,0,8.4,21,0
CN(C(=O)CCc1cn(C)c2ccccc12)c1ccc(Oc2cccnc2)cc1,0,0,0,-,0,-,-,-,-
CCOC(=O)[C@H](Cc1ccccc1)NC(=O)[C@H]1C[C@@]2(N3CCCCC3)c3ccccc3N(C(=O)OC(C)(C)C)[C@H]2N1C(=O)OC(C)(C)C,0,0,0,-,0,-,-,-,-
COc1ccccc1N=c1oc2cc(O)ccc2cc1C(N)=O,0,0,0,0,0,-,-,-,-
Oc1ccccc1-c1cc(-c2ccc(F)cc2)n[nH]1,19,0,22,11,4.3,0,19,-,-
Cc1nc(NC(=O)c2cc3ccccc3o2)sc1C,10.4,0,13.6,0,0,0,8.1,16.9,0
CC(=O)c1ccc(NCC2COc3ccccc3O2)c([N+](=O)[O-])c1 (stereo not given),11,0,23,0,1.4,0,9.0,15,0
O=C(NCc1ccccn1)c1ccc(Cl)s1,0,0,0,0,0,-,-,-,-
CSc1cccc(NC(=O)/C=C/c2ccco2)c1,0,0,0,0,0,-,-,-,-
O=C(Nc1ccccn1)c1ccco1,8.5,0,0,0,0,0,0,-,-
C=CCN1[C@H](C#N)[C@@H](c2ccc(C#Cc3cccc(OC)c3)cc2)[C@H]1CO,0,0,0,-,0,-,-,-,-
